Laboratory results from PubChem BioAssay AID1159580 (chemical genetic matrix, 2015).
Among all 5,500 compounds or so, about 2,000 (36%) were called active. Roughly 18% stayed inconclusive and do not appear here. Cut-off read from the data, not from the text of the source: active = normalized growth mostly below about 0.91 (no sharp cut-off); inconclusive = no clear call, values can overlap the other calls; inactive = mostly above about 0.92. The list shows a part of the results.

Test: chemical genetic growth profiling, strain panel (AID 1159580);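 note: tested at 20 µM; growth read once vehicle control cultures reached saturation at 30 °C; 1 = growth at the plate median or of vehicle wells; lower values mean less growth of the strain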
Settings: S. cerevisiae deletion strains, growth OD

Measured: normalized growth

COc1cc(O)c(C(=O)c2ccccc2)cc1O
inactive: locus YAL013W, strain DEP1, active compounds read low 1.02 | locus YAL021C, strain ccr4, active compounds read low 1.01 | locus YAL026C, strain drs2, active compounds read low 0.963 | locus YAL030W, strain snc1, active compounds read low 1.01 | locus YBL061C, strain skt5, active compounds read low 1.01 | locus YBR009C, strain hhf1, active compounds read low 0.969 | locus YBR021W, strain FUR4, active compounds read low 1.07 | locus YBR023C, strain chs3, active compounds read low 0.985 | locus YBR171W, strain sec66, active compounds read low 1.01 | locus YBR229C, strain ROT2, active compounds read low 1.02 | locus YBR231C, strain swc5, active compounds read low 1.01 | locus YBR279W, strain paf1, active compounds read low 0.988 | locus YCL011C, strain gbp2, active compounds read low 0.971 | locus YCL016C, strain dcc1, active compounds read low 0.965 | locus YCL029C, strain bik1, active compounds read low 0.978 | locus YCL069W, strain vba3, active compounds read low 0.996 | locus YCR088W, strain abp1, active compounds read low 1 | locus YDL005C, strain med2, active compounds read low 1.01 | locus YDL035C, strain GPR1, active compounds read low 1.07 | locus YDL040C, strain nat1, active compounds read low 1 | locus YDL074C, strain BRE1, active compounds read low 1.01 | locus YDL101C, strain DUN1, active compounds read low 0.998 | locus YDL185W, strain tfp1, active compounds read low 0.972 | locus YDL192W, strain arf1, active compounds read low 0.971 | locus YDR001C, strain nth1, active compounds read low 1.02 | locus YDR069C, strain doa4, active compounds read low 1.02 | locus YDR101C, strain arx1, active compounds read low 1.01 | locus YDR137W, strain rgp1, active compounds read low 0.857 | locus YDR159W, strain sac3, active compounds read low 0.973 | locus YDR162C, strain NBP2, active compounds read low 1.02 | locus YDR195W, strain ref2 1.03 | locus YDR297W, strain sur2, active compounds read low 0.99 | locus YDR318W, strain mcm21, active compounds read low 0.963 | locus YDR334W, strain swr1, active compounds read low 1.03 | locus YDR335W, strain msn5, active compounds read low 0.988 | locus YDR388W, active compounds read low 0.979 | locus YDR502C, strain sam2, active compounds read low 0.965 | locus YEL003W, strain gim4, active compounds read low 0.985 | locus YEL037C, strain rad23, active compounds read low 1.01 | locus YEL061C, strain CIN8 (second series), active compounds read low 1.01 | locus YEL061C, strain CIN8, active compounds read low 1.03 | locus YER015W, strain faa2, active compounds read low 0.966 | locus YER016W, strain bim1, active compounds read low 1 | locus YER110C, active compounds read low 0.964 | locus YER111C, strain swi4, active compounds read low 1.02 | locus YER155C, strain BEM2, active compounds read low 1.01 | locus YER167W, strain BCK2, active compounds read low 1 | locus YFR010W, strain ubp6, active compounds read low 1.03 | locus YGL078C, strain dbp3, active compounds read low 0.937 | locus YGL086W, strain mad1, active compounds read low 0.974 | locus YGL167C, strain pmr1, active compounds read low 0.999 | locus YGL173C, strain kem1, active compounds read low 1 | locus YGL227W, strain vid30, active compounds read low 1.01 | locus YGL240W, strain doc1, active compounds read low 0.944 | locus YGL248W, strain PDE1, active compounds read low 1.05 | locus YGL253W, strain hxk2, active compounds read low 1.04 | locus YGR135W, strain pre9, active compounds read low 0.923 | locus YGR252W, strain gcn5, active compounds read low 1 | locus YHR013C, strain ard1, active compounds read low 1.05 | locus YHR027C, strain rpn1, active compounds read low 1.02 | locus YHR079C, strain IRE1 (second series), active compounds read low 0.959 | locus YHR094C, strain hxt1, active compounds read low 0.974 | locus YHR129C, strain ARP1, active compounds read low 1.02 | locus YHR142W, strain chs7, active compounds read low 1.01 | locus YHR200W, strain rpn10, active compounds read low 0.968 | locus YIL066C, strain RNR3, active compounds read low 1.03 | locus YIL073C, strain SPO22, active compounds read low 1 | locus YIL125W, strain kgd1, active compounds read low 1 | locus YIR030C, strain dcg1, active compounds read low 0.976 | locus YJL092W, strain hpr5, active compounds read low 1.01 | locus YJL095W, strain BCK1 (second series), active compounds read low 0.996 | locus YJL095W, strain BCK1, active compounds read low 0.978 | locus YJL115W, strain asf1, active compounds read low 1.02 | locus YJL129C, strain trk1, active compounds read low 0.948 | locus YJL134W, strain LCB3, active compounds read low 1 | locus YJL154C, strain vps35, active compounds read low 1.02 | locus YJL164C, strain tpk1, active compounds read low 0.958 | locus YJL166W, strain qcr8, active compounds read low 0.993 | locus YJL168C, strain set2, active compounds read low 0.989 | locus YJL187C, strain SWE1 (second series), active compounds read low 0.993 | locus YJL187C, strain SWE1, active compounds read low 0.996 | locus YKL009W, strain mrt4, active compounds read low 0.892 | locus YKL068W, active compounds read low 0.982 | locus YKL085W, strain MDH1 (second series), active compounds read low 0.97 | locus YKL085W, strain MDH1, active compounds read low 0.97 | locus YKL160W, strain elf1, active compounds read low 0.945 | locus YKR001C, strain vps1, active compounds read low 1.01 | locus YKR026C, strain gcn3, active compounds read low 1.02 | locus YKR091W, strain srl3, active compounds read low 1.01 | locus YLL001W, strain dnm1, active compounds read low 0.951 | locus YLL026W, active compounds read low 1.01 | locus YLL041C, strain sdh2, active compounds read low 1.01 | locus YLR027C, strain aat2, active compounds read low 1.01 | locus YLR039C, strain RIC1, active compounds read low 0.963 | locus YLR058C, strain SHM2, active compounds read low 1.01 | locus YLR102C, strain apc9, active compounds read low 0.97 | locus YLR221C, strain rsa3, active compounds read low 0.988 | locus YLR258W, strain gsy2, active compounds read low 0.962 | locus YLR268W, strain sec22, active compounds read low 0.976 | locus YLR320W, strain mms22, active compounds read low 0.944 | locus YLR330W, strain CHS5, active compounds read low 1.02 | locus YLR342W, strain FKS1, active compounds read low 0.993 | locus YLR357W, strain rsc2, active compounds read low 0.994 | locus YLR370C, strain arc18, active compounds read low 1 | locus YLR371W, strain rom2, active compounds read low 0.966 | locus YLR384C, strain iki3, active compounds read low 0.996 | locus YLR418C, strain cdc73, active compounds read low 1.03 | locus YML016C, strain PPZ1, active compounds read low 1.01 | locus YML032C, strain rad52, active compounds read low 0.967 | locus YML120C, strain ndi1, active compounds read low 0.965 | locus YML124C, strain tub3, active compounds read low 0.97 | locus YMR058W, strain fet3, active compounds read low 1.02 | locus YMR078C, strain ctf18, active compounds read low 0.952 | locus YMR125W, strain sto1, active compounds read low 1.01 | locus YMR129W, active compounds read low 1 | locus YMR205C, strain PFK2, active compounds read low 0.991 | locus YMR223W, strain ubp8, active compounds read low 0.932 | locus YMR231W, strain pep5, active compounds read low 1.01 | locus YMR307W, strain GAS1, active compounds read low 1.19 | locus YNL067W, strain RPL9B, active compounds read low 1.01 | locus YNL071W, strain lat1, active compounds read low 0.982 | locus YNL209W, strain ssb2, active compounds read low 0.947 | locus YNL233W, strain BNI4, active compounds read low 1.04 | locus YNL248C, strain rpa49, active compounds read low 1.03 | locus YNL250W, strain rad50, active compounds read low 0.924 | locus YNL271C, strain bni1, active compounds read low 0.951 | locus YNL298W, strain CLA4, active compounds read low 0.995 | locus YNL307C, strain MCK1, active compounds read low 0.971 | locus YNL322C, strain KRE1 (second series), active compounds read low 0.973 | locus YNR049C, strain mso1, active compounds read low 1.03 | locus YNR052C, strain pop2, active compounds read low 0.96 | locus YOL012C, strain htz1 1.3 | locus YOL147C, strain pex11, active compounds read low 0.979 | locus YOR001W, strain rrp6, active compounds read low 0.995 | locus YOR061W, strain CKA2, active compounds read low 1.01 | locus YOR069W, strain VPS5, active compounds read low 0.999 | locus YOR070C, strain gyp1, active compounds read low 0.983 | locus YOR080W, strain dia2, active compounds read low 1.02 | locus YOR083W, strain WHI5, active compounds read low 0.933 | locus YOR106W, strain vam3, active compounds read low 0.917 | locus YOR136W, strain idh2, active compounds read low 0.977 | locus YOR144C, strain elg1, active compounds read low 0.976 | locus YOR184W, strain ser1, active compounds read low 1.07 | locus YOR265W, strain rbl2, active compounds read low 1.01 | locus YOR270C, strain vph1, active compounds read low 0.974 | locus YOR290C, strain snf2, active compounds read low 0.946 | locus YOR316C, strain cot1, active compounds read low 0.958 | locus YPL051W, strain arl3, active compounds read low 0.924 | locus YPL078C, strain atp4, active compounds read low 0.952 | locus YPL106C, strain sse1, active compounds read low 0.943 | locus YPL240C, strain hsp82, active compounds read low 0.997 | locus YPR119W, strain clb2, active compounds read low 0.95 | locus YPR141C, strain kar3, active compounds read low 0.96 | locus YPR163C, strain tif3, active compounds read low 0.94 | locus YPR167C, strain met16, active compounds read low 0.953 | strain wtn01, active compounds read low 0.998
active: locus YDR392W, strain spt3, active compounds read low 0.705 | locus YER155C, strain BEM2 (second series), active compounds read low 0.764 | locus YLR262C, strain YPT6 (second series), active compounds read low 0.768
